Screens deposited in PubChem by National Center for Advancing Translational Sciences (NCATS).
Shown are actives, neighbours in structure and some others; about 7.5% of the full set was active somewhere.
Rab9 prom act = activates the Rab9 promoter | Potency, µM (titrated, usually from 9.22 µM), most hits filed as activators | 320,000 tested, 2.8% active | Huh7 Rab9 promoter-luciferase reporter, luminescence, 24 h; also: nearly all actives have a fitted effect of over 60% in size
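Cells were plated at 1500 per well in reduced-serum medium with 10% FBS and left 2 h. Compound in DMSO was then added for 24 h at 37 °C. Reporter signal was read by luminescence after 10 min with luciferase detection reagent.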
SMN2 splice up = enhancers of SMN2 splice variant expression | HEK293 SMN2-luciferase splicing reporter, luminescence, 30-36 h | AID 1458 | Potency, µM (doses to about 46.1 µM), usual class: activators | 210,000 tested, 2.8% active; also: nearly all actives have a fitted effect of over 55% in size
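qHTS luciferase splicing reporter: luminescence rises when SMN2 exon 7 is included in transfected HEK293 cells. Compound exposure lasted 30-36 h at 37C, with 4.5 mM final sodium butyrate as control, followed by a ONE-Glo read.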
NPC1 promoter act = activators of NPC1 promoter; Huh7 NPC1 promoter luciferase reporter, 24 h; Potency, µM (top dose mostly 9.22 µM), usual class: activators; 320,000 tested, 2.4% active; AID 485313; also: nearly all actives have a fitted effect of over 60% in size
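Luminescence read-out of NPC1 promoter-driven luciferase in stably transfected Huh7 cells; compounds delivered in DMSO and left 24 h at 37C, 5% CO2, qHTS titration format.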
KinaseGlo FLuc = counter-screen: inhibitors of Kinase-Glo firefly luciferase; Potency, µM (highest dose often 38.3 µM), hits mostly inhibitors; Kinase-Glo luciferase, ATP luminescence, 8 min; Q27757; 200,000 tested, 0.28% active; also: nearly all actives have a fitted effect of over 60% in size
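Kinase-Glo luciferase light output from ATP and luciferin was measured with 10 uM ATP, within the enzyme's linear range. Buffer: 50 mM imidazole pH 7.2, 50 mM KCl, 7 mM MgCl2, 0.01% Tween 20, 0.05% BSA; luminescence read after 8 min at ambient temperature.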
ELG1 genotoxic = inducers of genotoxicity in HEK293T ELG1-luciferase cells; HEK293T ELG1-luciferase reporter, luminescence, 16 h; AID 504466; Potency, µM (titrated, usually from 46 µM), actives largely listed as activators; 330,000 tested, 1.3% active; also: nearly all actives have a fitted effect of over 60% in size
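Genotoxic stress is detected as increased luminescence from luciferase-tagged ELG1 in HEK293T cells, measured with ONE-Glo after a 16 hr treatment at 37 °C.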
FLuc counter = firefly luciferase modulation, counter-screen for miR-21 project; Potency, µM (series often up to 57.5 µM), most hits filed as inhibitors; AID 588342; 360,000 tested, 6.9% active; purified FLuc, Km substrates, luminescence inhibition; P08659; also: nearly all actives have a fitted effect of over 55% in size
Target sequence (P08659 whole entry, looked up): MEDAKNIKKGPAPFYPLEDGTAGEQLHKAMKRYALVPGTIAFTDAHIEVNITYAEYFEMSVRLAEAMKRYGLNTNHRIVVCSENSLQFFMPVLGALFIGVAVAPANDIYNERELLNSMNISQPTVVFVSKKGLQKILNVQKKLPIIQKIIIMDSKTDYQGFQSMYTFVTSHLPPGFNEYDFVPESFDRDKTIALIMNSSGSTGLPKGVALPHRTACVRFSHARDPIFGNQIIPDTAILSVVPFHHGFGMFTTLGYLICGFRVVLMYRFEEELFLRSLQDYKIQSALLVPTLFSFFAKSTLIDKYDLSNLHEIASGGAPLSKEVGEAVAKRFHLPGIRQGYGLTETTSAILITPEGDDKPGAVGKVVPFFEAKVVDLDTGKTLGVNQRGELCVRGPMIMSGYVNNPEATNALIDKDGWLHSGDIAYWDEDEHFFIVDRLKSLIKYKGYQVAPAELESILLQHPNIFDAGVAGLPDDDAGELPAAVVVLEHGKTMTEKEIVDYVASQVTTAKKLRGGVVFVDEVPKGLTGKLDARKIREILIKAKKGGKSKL
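Purified P. pyralis luciferase, 10 nM final, with Km-level 10 uM D-luciferin and 10 uM ATP in 50 mM Tris acetate pH 7.5, 10 mM Mg acetate, 0.01% Tween-20, 0.05% BSA; 6-point qHTS titration about 60 µM downward; luminescence read.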
Numbers stand for hits; - = inactive; ? = inconclusive; . = not tested or not shown; [ ] = another dose, or the depositor's remark. Calls follow the shape of the dose curve; as a rule, active = well fitted curve in the direction sought with a large enough effect; inconclusive = small, poorly fitted or top-dose-only effect, or another doubt; inactive = no such curve, though single readings can be large; an effect the other way counts as inactive or inconclusive.

SMILES | Rab9 prom act | SMN2 splice up | NPC1 promoter act | KinaseGlo FLuc | ELG1 genotoxic | FLuc counter
O=C1NN(c2cccc(Br)c2)C(=O)/C1=C/c1ccc(-c2cc([N+](=O)[O-])ccc2O)o1 | - | . | - | . | - | ?
O=C(COC(=O)c1cccnc1Cl)Nc1cc(S(=O)(=O)N2CCCCC2)ccc1Cl | - | - | - | - | - | -
O=c1cc(-c2ccccc2Cl)oc2cc(O)cc(O)c12 | - | - | - | - | - | 26.9µM
Cc1ccc(NC(=O)CSc2ccc3nnc(CCNC(=O)c4ccccc4)n3n2)c(C)c1 | - | - | - | - | - | -
O=C1Nc2ccccc2N=C(c2ccccc2)C1Br (stereo unspecified) | - | . | - | - | - | -
O=C(N/N=C/c1c(-c2ccccc2)[nH]c2ccccc12)c1cccnc1 | - | ? | - | - | - | 3µM
Cc1ccc(C)c(N(C(=O)c2csnn2)C(C(=O)NC2CCCCC2)c2ccccn2)c1 (stereo unspecified) | - | . | - | . | - | -
Cc1ccnc(Nc2nc(-c3ccc(O)cc3)cs2)c1 | 3.2µM | . | 2.5µM | . | ? | 8.5µM
O=S(=O)(c1cccc(F)c1)N1CCN(Cc2cc3c(cc2Br)OCCO3)CC1 | - | . | - | . | - | -
Cc1cc(Br)ccc1NC(=O)C1(S(=O)(=O)c2ccc(Cl)cc2)CC1 | . | - | . | . | . | -
O=C(COC(=O)/C=C/c1ccc([N+](=O)[O-])cc1)Nc1ccc2[nH]c(=O)[nH]c2c1 | - | . | - | . | - | -
COCCNC(=O)/C(C#N)=C/c1ccc(N2CCOCC2)o1 | - | - | - | - | - | -
C/C(CC(=O)N1CCN(C=O)CC1)=N\NC(=O)c1cc2ccccc2cc1O | - | - | - | - | - | 21.3µM
O=C(c1c(Cl)nc2sccn12)N(C(=O)c1c(Cl)nc2sccn12)c1ccc(Cl)cn1 | - | 13µM | - | - | 3.7µM | -
CCN=c1scc(-c2ccco2)n1/N=C/c1ccc(O)cc1 | ? | ? | ? | - | 12µM | 6.7µM
COc1ccccc1N1CCN(c2nc(-c3ccccc3)cc(C(F)(F)F)n2)CC1 | - | - | - | - | - | -
Cc1sc2ncnc(N/N=C/c3cccc(O)c3)c2c1C | - | ? | - | - | ? | 11µM
O=C(c1ccco1)N1CCN(C(=O)c2ccc(-c3ccccc3Cl)o2)CC1 | 2.82µM | . | ? | . | - | 9.53µM
O=C(COc1ccc2ccccc2c1)NNC(=O)Cc1cccc2ccccc12 | - | - | - | - | - | -
C/C(=N\NC(=O)COc1ccc(C(C)(C)C)cc1)c1ccc2c(c1)OCCO2 | - | - | - | - | - | 19µM
COc1cc(-c2nnc(SCCOc3cc(C)cc(C)c3)o2)cc(OC)c1OC | . | . | . | . | . | 15µM
C=CCn1c2ccccc2c(=O)c2cc(C#CC3(O)CCCCC3)ccc21 | 0.71µM | . | 1.3µM | . | ? | 0.76µM
Oc1ccc(N2Cc3ccccc3C2)cc1 | -[1.84 µM] | . | - | . | - | -
Cc1ccccc1-c1noc(-c2cc(C(C)C)[nH]n2)n1 | . | . | . | . | . | 10.7µM
CCN(CC)S(=O)(=O)c1ccc(NC2=NS(=O)(=O)c3ccccc32)cc1 | - | - | - | - | - | -
SMILES | Rab9 prom act | SMN2 splice up | NPC1 promoter act | KinaseGlo FLuc | ELG1 genotoxic | FLuc counter
O=C(COC(=O)CNC(=O)c1ccc(Cl)cc1Cl)NNC(=O)c1ccccc1F | . | . | . | . | - | .
CCc1ccc(-c2nc(CCl)cs2)cc1 | ? | . | ? | . | ? | 3.79µM
CCN(CC)S(=O)(=O)c1ccc(N2CCOCC2)c(NCC(=O)Nc2ccc(F)cc2)c1 | - | - | - | - | - | -
O=C(CSc1cn(Cc2ccccc2)c2ccccc12)Nc1nccs1 | 2.5µM | ? | 3.2µM | - | 4.6µM | 0.85µM
N#Cc1ccccc1Sc1ccccc1N | - | - | - | - | - | -
O=C(COc1ccc(Cl)cc1Cl)Nc1ccc(C(=O)Nc2ccccc2C(=O)O)cc1 | - | . | - | . | - | -
C=CCn1c(CCCNC(=O)CCC)nc2ccccc21 | - | - | - | - | - | -
C=CCNC(=O)NC(=O)COC(=O)CNS(=O)(=O)c1ccc(F)c(F)c1F | - | - | - | - | - | -
O=C(CSc1nnc(NCc2ccccc2)s1)NC1CCS(=O)(=O)C1 (stereo unspecified) | - | . | - | . | - | 17µM
O=C(Nc1noc2ccccc12)c1ccc(F)cc1 | . | ? | . | . | . | 2.13µM
NCCS(=O)(=O)O | - | - | - | - | . | .
COc1ccc(/C=C/C(=O)O)cc1S(=O)(=O)N1CCc2ccccc2C1 | - | - | - | - | - | -
CCOc1ccc(OCc2ccc(C(=O)N/N=C(\C)c3ccccn3)cc2)cc1 | - | - | - | - | ? | 12µM
COc1ccc2cc(C(=O)NCc3ccc4c(c3)CCN4C(=O)c3ccccc3)[nH]c2c1 | . | . | . | . | . | -
O=C(c1ccccc1Cl)N1CCCCC1CCN1CCOCC1 (stereo unspecified) | . | - | . | . | . | -
O=C(Nc1ccc(Cl)c(Cl)c1)c1ccc2c(c1)OCO2 | 0.56µM | . | 0.79µM | . | 4.6µM | 1.5µM
Cc1ccn2cc(C(=O)Nc3cccc(C(=O)NC4CC4)c3)nc2c1 | ? | . | ? | . | - | 1.3µM
c1ccc(-c2cc(-c3nnc4n3N=C(c3ccc5ccccc5c3)CS4)[nH]n2)cc1 | - | 11µM | - | - | ? | ?
COc1ccc(-c2nn(-c3ccccc3)cc2C(=O)NC2CCC(C)CC2)cc1 (stereo unspecified) | - | . | - | . | - | -
COc1ccc(S(=O)(=O)N2CCN(Cc3nc4ccc(C)cc4o3)CC2)cc1Cl | . | . | . | . | . | -
COc1ccccc1CNC(=O)CN1c2cccc3cccc(c23)S1(=O)=O | - | . | - | . | - | 24µM
O=C(Nc1ccccc1O)c1csc2c1CCCC2 | ? | 16µM | ? | - | ? | 9.5µM
Cc1cc(=O)oc2cc(NC(=O)c3ccnn3C)ccc12 | 3.98µM | . | 2.82µM | . | 16.4µM | ?
ICCc1ccccc1 | . | - | . | . | . | .
Cc1cccc(OCCSc2nc3ccccc3n2CC(=O)N2CCOCC2)c1 | . | . | . | . | . | -
SMILES | Rab9 prom act | SMN2 splice up | NPC1 promoter act | KinaseGlo FLuc | ELG1 genotoxic | FLuc counter
O=C(O)CSc1c2c(nc3cc(C(=O)Nc4cccc(C(F)(F)F)c4)ccc13)CCC2 | - | . | - | . | - | 26.9µM
c1ccc(COc2cccc(CNCc3ccccn3)c2)cc1 | - | - | - | - | - | ?
CC(C)(C)c1ccc(-c2nc3[nH]c(=O)cc(NC(=O)c4ccco4)n3n2)cc1 | 1.12µM | . | 3.98µM | . | ? | 0.426µM
CC(C)C(=O)Nc1nc(-c2ccccc2)ns1 | 2.8µM | 2.2µM | 3.5µM | - | ? | 15µM
C#CCCCC(=O)Nc1ccccc1 | . | - | . | - | . | .
C[C@H]1COC(=O)[C@@H](CC(=O)OC(C)(C)C)C/C=C\C[C@@H](CC(=O)N(CCO)Cc2ccccc2)C(=O)N1 | . | . | . | . | - | .
O=C(Cc1ccc(Br)cc1)N/N=C/c1ccc(-c2cccc(C(=O)O)c2)o1 | - | . | - | . | - | ?
COC(=O)c1ccc(N=NNc2ccccc2)cc1 | 1.3µM | 8.9µM | 1.4µM | - | ? | 3.8µM
Cc1cccc(NC(=O)Nc2nnc(N3CCCC3)s2)c1 | . | . | . | . | . | -
